Reference: PubChem BioAssay (NCATS)
Results filed as inconclusive are left out. Where a call stands in place of a potency, no number is given. The source made the active and inactive calls. Calls come from the whole dose curve; as a rule, active = well fitted inhibition curve with a large enough effect; inconclusive = small, poorly fitted or top-dose-only effect; inactive = flat fitted curve, though single readings scatter.

Each molecule was assayed against Ubiquitin carboxyl-terminal hydrolase 1 (Homo sapiens) (UniProt O94782) (assay: Inhibitors of USP1/UAF1: Pilot qHTS (AID 504865; note: nearly all actives have a fitted effect of over 35% in size)). Conditions: purified USP1/UAF1, Ub-rhodamine cleavage fluorescence; series mostly up to 114 µM.
Description: Deubiquitinating enzymes (DUBs) are a class of enzymes that can cleave isopeptide bond formed between the C-terminal carboxylate of ubiquitin and a lysine side-chain amino group on the target protein. Among them, ubiquitin specific proteases (USPs) constitute the largest DUB family. Human USPs are emerging as promising targets for pharmacological intervention because of their connection to a number of human diseases, including prostate, colon and breast cancer (1, 2), pediatric acute lymphoblastic leukemia (3), and familial cylindromatosis (4). The advantage of inhibiting USPs lies in the potential specificity of therapeutic intervention that can lead to better efficacy and reduce nonspecific side effects.
In a collaboration between the University of Delaware and the NIH Chemical Genomics Center, a high-throughput screen assay was developed to screen for USP1/UAF1 inhibitors. This miniaturized assay has a fluorescent read-out and is used to screen the NIH Molecular Libraries Small Molecule Repository (MLSMR) in order to identify a small molecule that inhibits USP1.
NIH Chemical Genomics Center [NCGC]
NIH Molecular Libraries Probe Centers Network [MLPCN]
Assay Submitter (PI): Zhihao Zhuang, University of Delaware
1. Priolo, C., et al. (2006) The isopeptidase USP2a protects human prostate cancer from apoptosis. Cancer Res 66, 8625-8632
2. Popov, N., et al. (2007) The ubiquitin-specific protease USP28 is required for MYC stability. Nat Cell Biol 9, 765-774
3. De Pitta, C., et al. (2005) A leukemia-enriched cDNA microarray platform identifies new transcripts with relevance to the biology of pediatric acute lymphoblastic leukemia. Haematologica 90, 890-898
4. Kovalenko, A., et al. (2003) The tumour suppressor CYLD negatively regulates NF-kappaB signalling by deubiquitination. Nature 424, 801-805
3 microliters of reagents (buffer in columns 3 and 4 as negative control and 1nM USP1/UAF1 complex in columns 1, 2, and 5-48) are dispensed into Greiner black solid bottom 1536-well assay plates. Compounds are then transferred via Kalypsys pin tool equipped with 1536-pin array (10nl slotted pins, V&P Scientific, San Diego, CA). Following an incubation step of 15 min at room temperature, 1ul of Ub-Rho substrate (150nM final concentration) is added to initiate the reaction. The plates are immediately centrifuged at 1000 rpm for 15 seconds, and subsequently transferred to a ViewLux high-throughput CCD imager (PerkinElmer) wherein kinetic measurements of fluorescence are acquired using 480 nm excitation/540 nm emission filter set (6 reads every 60 seconds, see Table 1). All reagents are diluted in an assay buffer consisting of 50mM HEPES (pH 7.8), 0.5mM EDTA, 0.1 mg/ml BSA, 1mM TCEP, and 0.01% Tween-20.
Potency is the fitted concentration of half-maximal effect.

Chain of Ubiquitin carboxyl-terminal hydrolase 1 (Homo sapiens) (O94782 whole entry, looked up): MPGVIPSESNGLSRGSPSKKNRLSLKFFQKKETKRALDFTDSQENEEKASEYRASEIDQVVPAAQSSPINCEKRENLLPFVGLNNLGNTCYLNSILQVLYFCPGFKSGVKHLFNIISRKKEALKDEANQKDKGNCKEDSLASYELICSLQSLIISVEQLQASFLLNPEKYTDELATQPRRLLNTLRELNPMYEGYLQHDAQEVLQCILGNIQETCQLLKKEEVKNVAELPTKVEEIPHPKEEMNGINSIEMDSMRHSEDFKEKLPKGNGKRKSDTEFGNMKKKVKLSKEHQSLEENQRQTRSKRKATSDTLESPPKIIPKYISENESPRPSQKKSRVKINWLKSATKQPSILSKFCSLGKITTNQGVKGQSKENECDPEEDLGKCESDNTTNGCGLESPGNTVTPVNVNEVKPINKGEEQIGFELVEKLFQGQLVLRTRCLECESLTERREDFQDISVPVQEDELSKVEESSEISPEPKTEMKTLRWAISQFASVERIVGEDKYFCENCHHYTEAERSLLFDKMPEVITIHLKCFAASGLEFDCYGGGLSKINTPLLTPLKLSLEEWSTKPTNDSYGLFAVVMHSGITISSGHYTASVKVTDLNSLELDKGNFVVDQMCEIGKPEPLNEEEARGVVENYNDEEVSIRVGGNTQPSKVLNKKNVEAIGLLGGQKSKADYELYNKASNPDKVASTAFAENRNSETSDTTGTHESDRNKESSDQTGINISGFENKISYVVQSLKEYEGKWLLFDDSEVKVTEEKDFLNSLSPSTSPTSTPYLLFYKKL

Row | Structure (SMILES) | Potency
1 | COc1cc(/C=C(\C#N)C(=O)Nc2nnc(C(F)(F)F)s2)ccc1OCc1ccc(C(F)(F)F)cc1C(F)(F)F | 50.1 µM (active)
2 | O=C1C2C=CC=CC2=NC(=S)N1CCN1CCC(=C(c2ccc(F)cc2)c2ccc(F)cc2)CC1 (stereo not given) | inactive
3 | Nn1nnc2ccccc21 | inactive
4 | C[C@H](O)C(=O)C1=Nc2c(nc(N)[nH]c2=O)NC1 | 56.2 µM (active)
5 | CSC(=N)N | inactive
6 | CC1C(=O)N(C)C(=O)c2nc[nH]c21 (stereo not given) | inactive
7 | NC1(C(=O)O)CC1 | inactive
8 | CC(C)NC[C@H](O)COc1cccc2ccccc12 | inactive
9 | COc1cc(C(O)C(=O)O)ccc1O (stereo not given) | inactive
10 | O=c1cc(O)cc(/C=C/c2ccc(O)c(O)c2)o1 | inactive
11 | O=C(O)Cc1c[nH]c2ccc(O)cc12 | inactive
12 | NC(N)=NC(N)=Nc1cccc(Cl)c1 | inactive
13 | CC1CNCCN1S(=O)(=O)c1cccc2cnccc12 (stereo not given) | inactive
14 | Fc1ccc(CN(C2=NCCN2)c2c(Cl)cccc2Cl)cc1 | inactive
15 | CCC(=O)N1CCN(C(=O)c2ccccc2)CC1 | inactive
16 | NCCS(=O)O | inactive
17 | c1ccc2nc(C3=NCCN3)ccc2c1 | inactive
18 | CCCCCCCCCCC/C=C\C(C)(C)/C=C\CCCC(=O)O | 28.2 µM (active)
19 | NC1(C(=O)O)CCCCC1 | inactive
20 | Cc1cc2c(cc1Cl)N(C(=O)Nc1ccnc3ccccc13)CC2 | inactive

Row | Structure (SMILES) | Potency
21 | Cn1cc(C(F)(F)F)nc1-c1ccc(OCC(O)CNCCOc2ccc(O)c(C(N)=O)c2)cc1 (stereo not given) | inactive
22 | CC(N)(C(=O)O)c1ccc(C(=O)O)cc1 (stereo not given) | inactive
23 | C[C@H]1CC2C3CCC4=CC(=O)C=C[C@]4(C)[C@@]3(Cl)[C@@H](O)C[C@]2(C)[C@@]1(O)C(=O)CO (stereo not given in full) | inactive
24 | O=C(O)CCC/C=C\C[C@@H]1[C@@H](/C=C/[C@H](O)C2Cc3ccccc3C2)[C@@H](F)C[C@@H]1O | inactive
25 | O=c1[nH]c2ccccc2c2ccccc12 | inactive
26 | Cc1ccc2c(c1)C(N1CCN(C)CC1)=Nc1cccnc1N2 | inactive
27 | O=C1OC(=O)C2C3CCC(O3)C12 (stereo not given) | inactive
28 | CCC1(O)CC2CN(CCc3c([nH]c4ccccc34)[C@@](C(=O)OC)(c3cc4c(cc3OC)N(C=O)C3[C@]45CCN4CC=C[C@@](CC)([C@@H](OC(C)=O)[C@]3(O)C(=O)OC)[C@H]45)C2)C1 (stereo not given in full) | inactive
29 | O=C(O)CCC(=O)N1CCCC1C(=O)O (stereo not given) | inactive
30 | O=c1cc(-c2ccccc2F)[nH]c2cc3c(cc12)OCO3 | inactive
31 | O=C1Nc2ccc(I)cc2/C1=C/c1cc(Br)c(O)c(Br)c1 | 44.7 µM (active)
32 | CCN(CC)CCCCCCCCOC(=O)c1cc(OC)c(OC)c(OC)c1 | inactive
33 | c1ccc2c(c1)CC(N1CCN(c3cccc4c3OCCO4)CC1)C2 | inactive
34 | Brc1c(Br)c(Br)c2[nH]cnc2c1Br | inactive
35 | CN(CC[C@@H](Oc1ccc(C(F)(F)F)cc1)c1ccccc1)CC(=O)O | inactive
36 | Cc1cccc(C(=O)NCN2CCN(c3ccccc3C#N)CC2)c1 | inactive
37 | Cc1nc2n(c(=O)c1CCN1CCC(c3noc4cc(F)ccc34)CC1)CCCC2O (stereo not given) | inactive
38 | CC(C)C[C@H](NC(=O)[C@H](O)[C@H](N)Cc1ccccc1)C(=O)O | inactive
39 | C[C@](Cc1ccc(O)c(O)c1)(NN)C(=O)O | inactive
40 | NC(=O)c1ccccc1 | inactive
